In PubChem BioAssay (Tox21) one finds Potency data, which are given here for 32 compounds.

Results filed as inconclusive are left out. A number with no mark means an inactive call. Activity calls are given as the source filed them. Unless noted, calls come from the whole dose curve; as a rule, active = well fitted curve in the direction sought with a large enough effect in the repeat runs; inconclusive = weak or mixed curves; inactive = no such curve, though single readings can be large; an effect the other way counts as inactive or inconclusive.

The nature of assay [1]: qHTS assay to identify small molecule antagonists of the estrogen related receptor (ERR) signaling pathway from Tox21 library - cell viability counter screen (AID 1224834). Note: nearly all actives have a fitted effect of over 30% in size. Note: potency is the fitted concentration of half-maximal effect. The procedure, abridged:
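After 17.5 h of compound exposure at 37 C, ERR cells are incubated with CellTiter-Fluor for 30 min and fluorescence intensity serves as the viability measure.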

Assay [2] in a line: qHTS assay to identify small molecule agonists of the constitutive androstane receptor (CAR) signaling pathway - cell viability counter screen (AID 1224836). Note: series mostly up to about 92 µM; nearly all actives have a fitted effect of over 45% in size. The procedure, abridged:
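HepG2 cells stably carrying hCAR and a CYP2B6-2.2kb reporter were plated 4 h, then given compounds at 15 concentrations plus PK11195 (final 0.75 uM). After 23 h at 37 C, viability was read by CellTiter-Fluor fluorescence.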
On the technique in general: qHTS replaces the single test concentration by a dilution series.

Assay [3] is described as follows: qHTS assay to identify small molecule antagonists of the constitutive androstane receptor (CAR) signaling pathway - cell viability counter screen (AID 1224837). Note: nearly all actives have a fitted effect of over 45% in size. Note: potency is the fitted concentration of half-maximal effect. The gist of the method:
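Counter screen run in HepG2-CYP2B6-hCAR cells: 4 hr settle, compound titration (15 concentrations) with 50 nM CITCO, 23 hr at 37 C/5% CO2, CellTiter-Fluor fluorescence.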

The nature of assay [4]: qHTS assay to identify small molecule antagonists of the estrogen related receptor signaling pathway with the pleiotropic PPARgamma coactivator (PGC) from Tox21 10K library - cell viability counter screen (AID 1224840; active = well fitted cell-killing curve with a large enough effect in the repeat runs, not every such curve was filed as active; note: nearly all actives have a fitted effect of over 40% in size; note: potency is the fitted concentration of half-maximal effect). The gist of the method:
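Following seeding of 2,000 PGC/ERR cells/well and 6 hours' incubation, test compounds were delivered in DMSO. The plates then sat 17.5 hours at 37 C before a fluorogenic live-cell protease reagent (CellTiter-Fluor) was read after 30 min.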

Assay [5] addresses Thyrotropin receptor (Homo sapiens) (UniProt P16473). Put plainly: qHTS assay to identify small molecule agonists of the thyroid stimulating hormone receptor (TSHR) signaling pathway (AID 1224843; calls by dose curve; note: nearly all actives have a fitted effect of over 45% in size; note: potency is the fitted concentration of half-maximal effect). The gist of the method:
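Steps: seed 800 TSHR-HEK293 cells per well; add test compound and hold 30 min at ambient temperature; dispense cAMP-d2 then anti-cAMP cryptate; incubate 1 h at ambient; measure fluorescence intensity.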

The target of assay [6] is Nuclear receptor subfamily 1 group I member 3 (Homo sapiens) (UniProt Q14994). In words: qHTS assay to identify small molecule antagonists of the constitutive androstane receptor (CAR) signaling pathway (AID 1224838). Note: nearly all actives have a fitted effect of over 40% in size. The procedure, abridged: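 Cell line: HepG2 double-stable for hCAR and CYP2B6-2.2kb reporter. Agonist: CITCO, 50 nM final. Compounds: 15 concentrations, 24 h, 37 C. Detection: ONE-Glo luminescence.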

For assay [7] the target is unchanged. In words: qHTS assay to identify small molecule agonists of the constitutive androstane receptor (CAR) signaling pathway (AID 1224839). Note: nearly all actives have a fitted effect of over 15% in size. Note: potency is the fitted concentration of half-maximal effect. The gist of the method:
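HepG2 cells stably expressing hCAR and a CYP2B6-2.2kb luciferase reporter were treated with compounds at 15 concentrations plus 0.75 uM PK11195 (final) for 24 h at 37 C; luminescence was read after ONE-Glo addition.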

Assay [8] in a line: qHTS assay to identify small molecule antagonists of the estrogen related receptor signaling pathway with the pleiotropic PPARgamma coactivator (PGC) from Tox21 10K library (AID 1224841; call rule not given here; note: actives are mostly falling curves and most rising ones were filed inactive; nearly all actives have a fitted effect of over 50% in size; note: potency is the fitted concentration of half-maximal effect). The gist of the method: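 qHTS antagonist format: PGC/ERR cells, 2k/well, compound in DMSO by pin transfer after 6 h attachment, 18 h treatment at 37 C, One-Glo luminescence read at 30 min.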

The nature of assay [9]: qHTS assay to identify small molecule agonists of the estrogen related receptor signaling pathway with the pleiotropic PPARgamma coactivator (PGC) from Tox21 10K library (AID 1224842). Note: nearly all actives have a fitted effect of over 15% in size. Note: potency is the fitted concentration of half-maximal effect. The gist of the method: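 PGC/ERR reporter cell line, 2,000 cells per well, incubated 6 h at 37 C before 23 nL compound in DMSO was added. After 18 h at 37 C, One-Glo luminescence read following 30 min at room temperature.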

For assay [10], the target named is Luciferin 4-monooxygenase (Photinus pyralis) (UniProt P08659). Put plainly: qHTS assay to identify small molecule inhibitors of firefly luciferase (AID 1224835). Note: nearly all actives have a fitted effect of over 25% in size. Note: potency is the fitted concentration of half-maximal effect. The gist of the method: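 Biochemical qHTS: compounds run as interplate titrations against purified firefly enzyme, with D-luciferin and ATP each at its KM concentration. Light output recorded by CCD imaging.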
Chain of Luciferin 4-monooxygenase (Photinus pyralis) (P08659 whole entry, looked up): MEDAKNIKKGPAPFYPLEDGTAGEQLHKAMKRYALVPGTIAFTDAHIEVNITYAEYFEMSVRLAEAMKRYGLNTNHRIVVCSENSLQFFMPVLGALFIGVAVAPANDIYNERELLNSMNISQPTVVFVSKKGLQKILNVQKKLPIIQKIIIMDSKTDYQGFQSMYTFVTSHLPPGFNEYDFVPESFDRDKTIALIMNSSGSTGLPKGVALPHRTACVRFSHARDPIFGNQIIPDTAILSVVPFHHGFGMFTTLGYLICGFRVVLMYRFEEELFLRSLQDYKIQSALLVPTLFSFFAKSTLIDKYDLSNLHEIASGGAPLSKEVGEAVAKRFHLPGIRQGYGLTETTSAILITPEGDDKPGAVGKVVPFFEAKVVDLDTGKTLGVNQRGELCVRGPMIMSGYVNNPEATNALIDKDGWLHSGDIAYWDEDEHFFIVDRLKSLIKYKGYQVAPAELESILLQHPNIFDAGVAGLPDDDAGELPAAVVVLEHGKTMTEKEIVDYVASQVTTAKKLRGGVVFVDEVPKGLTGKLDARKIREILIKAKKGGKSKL

Chain of Nuclear receptor subfamily 1 group I member 3 (Homo sapiens) (Q14994 whole entry, looked up): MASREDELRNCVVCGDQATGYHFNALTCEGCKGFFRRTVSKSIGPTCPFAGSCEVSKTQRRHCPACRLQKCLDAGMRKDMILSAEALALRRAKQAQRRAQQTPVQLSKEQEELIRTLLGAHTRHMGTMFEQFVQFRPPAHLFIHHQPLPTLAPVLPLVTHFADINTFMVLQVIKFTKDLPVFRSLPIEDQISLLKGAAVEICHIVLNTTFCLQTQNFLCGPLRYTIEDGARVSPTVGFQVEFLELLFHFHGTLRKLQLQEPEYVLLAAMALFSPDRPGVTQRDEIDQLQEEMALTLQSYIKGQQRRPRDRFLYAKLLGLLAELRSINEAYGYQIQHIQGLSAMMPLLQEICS
Chain of Thyrotropin receptor (Homo sapiens) (P16473 whole entry, looked up): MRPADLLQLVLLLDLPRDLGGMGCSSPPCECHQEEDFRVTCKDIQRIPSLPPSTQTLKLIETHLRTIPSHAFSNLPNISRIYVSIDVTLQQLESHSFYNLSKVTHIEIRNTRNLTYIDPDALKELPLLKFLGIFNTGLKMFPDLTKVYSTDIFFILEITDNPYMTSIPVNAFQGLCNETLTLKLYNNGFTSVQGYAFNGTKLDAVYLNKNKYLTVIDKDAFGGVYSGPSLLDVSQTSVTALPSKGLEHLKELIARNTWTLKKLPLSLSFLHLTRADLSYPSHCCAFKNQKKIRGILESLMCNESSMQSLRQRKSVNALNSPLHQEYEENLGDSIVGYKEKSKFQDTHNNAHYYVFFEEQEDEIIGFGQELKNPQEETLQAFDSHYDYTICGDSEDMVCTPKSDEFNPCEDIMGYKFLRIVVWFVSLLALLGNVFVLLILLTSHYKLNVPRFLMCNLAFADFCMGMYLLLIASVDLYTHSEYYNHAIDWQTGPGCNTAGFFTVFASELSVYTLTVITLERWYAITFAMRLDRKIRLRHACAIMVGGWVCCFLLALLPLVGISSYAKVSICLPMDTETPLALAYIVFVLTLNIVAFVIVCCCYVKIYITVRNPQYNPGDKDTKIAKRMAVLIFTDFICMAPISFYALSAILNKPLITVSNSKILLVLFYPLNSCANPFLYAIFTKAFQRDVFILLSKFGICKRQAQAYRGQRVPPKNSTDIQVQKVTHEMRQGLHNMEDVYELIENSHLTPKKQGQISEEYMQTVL

In the case of `O=S(=O)(Oc1ccc(Cl)cc1)c1ccccc1`, the Potency result in assay [1], in assay [2], in assay [3], in assay [4] and in [5] was “inactive” in each case.
Turning to `CCCCCCOC(=O)NC(=N)c1ccc(NCc2nc3cc(C(=O)N(CCC(=O)OCC)c4ccccn4)ccc3n2C)cc1`, the Potency is 29.8 µM (active) in assay [1], 29.8 µM (active) in [4] and 16.8 µM (active) in assay [8]. The Potency result in assay [2], in assay [3], in assay [6], in assay [7], in assay [9] and in assay [5] was “inactive” in each case.
For the compound `CC(=O)c1cccc([N+](=O)[O-])c1`, the Potency entry in [10], in [2], in assay [3], in [6], in assay [7] and in assay [4] was “inactive” throughout.
Turning to `CN(C)CCN(Cc1ccccc1)c1ccccn1`, the Potency entry in assay [1], in assay [10], in assay [3], in [4] and in assay [5] was “inactive” each time.
Consider `Brc1c2ccccc2cc2ccccc12`, for which the Potency entry in assay [1], in assay [2], in [3], in assay [6], in assay [4] and in assay [5] was “inactive” throughout. For the same compound, the Potency in [7] was 55 µM (active).
As to `O=C(O)C(S)C(S)C(=O)O` (stereo unspecified), the Potency entry in assay [1], in assay [2], in [3], in [6], in assay [7] and in assay [4] was “inactive” in each case. Moreover, in assay [5], the Potency result was “inactive”.
For `CCc1cc(C2=C(C(=O)O)N(c3ccccc3C(F)(F)F)S(=O)(=O)c3ccccc32)cc2c1OCO2`, the Potency was 7.61 µM (active) in assay [1] and 30.3 µM (active) in assay [8]. Further, the Potency result in assay [10] and in assay [7] was “inactive” throughout.
For the compound `CC(=O)[O][Al][O]C(C)=O`, the Potency entry in [1], in assay [3], in assay [4], in assay [8] and in assay [9] was “inactive” in each case.
On to `CCCCCCCCCCCCCCCCCCOS(=O)(=O)O`, for which the Potency result in [10], in assay [2] and in assay [3] was “inactive” in each case.
As for `CC(=O)[O][Al]`, the Potency result in assay [1], in assay [2], in assay [3], in assay [4] and in assay [8] was “inactive” each time.
`S=C([S-])NCCNC(=S)[S-].[Mn+2]`: the Potency entry in [1], in [4] and in [5] was “inactive” in each case. In addition, the Potency in [10] was 12.6 µM (active).
As for `CCCCO`, the Potency result in assay [1], in assay [2], in assay [3], in assay [4] and in assay [5] was “inactive” each time.
For `Cc1oc(-c2ccccc2)nc1CCOc1cccc2c1ccn2CCC(=O)O`, in assay [1], the Potency was 30.6 µM (active). In addition, the Potency entry in [2], in assay [6], in [7], in assay [4] and in assay [5] was “inactive” throughout.
`C=CC(=O)OCCOc1ccccc1`: the Potency result in assay [1], in assay [2], in assay [3], in assay [4] and in assay [5] was “inactive” each time. The Potency in assay [9] was 68.5 µM (active).
For the compound `O=[N+]([O-])c1cccc(S(=O)(=O)O)c1`, the Potency in assay [1] is 43.9 µM (active). Besides, the Potency result in assay [10], in assay [7] and in assay [9] was “inactive” throughout.
For `OCc1cc(C(O)CNCCCCCCOCCCCc2ccccc2)ccc1O` (stereo unspecified), the Potency was 10.6 µM (active) in [1] and 13.3 µM (active) in assay [3]. For the same compound, the Potency entry in [10], in assay [4] and in assay [9] was “inactive” in each case.
Take `Cc1ccc(N=Nc2c(O)c(C(=O)O)cc3ccccc23)c(S(=O)(=O)O)c1`: the Potency in assay [1] is 21 µM (active). In addition, the Potency result in [6], in [7] and in [5] was “inactive” in each case.
As for `CC(C)C[C@H]1C(=O)N2CCC[C@H]2[C@]2(O)O[C@](NC(=O)[C@@H]3C=C4c5cccc6[nH]c(Br)c(c56)C[C@H]4N(C)C3)(C(C)C)C(=O)N12`, the Potency in assay [1] is 18.4 µM (active). Besides, the Potency result in assay [10], in [6], in assay [9] and in [5] was “inactive” throughout.
For `O[C@@H](COc1cccc2ncccc12)CN1CCN(C2c3ccccc3[C@@H]3[C@H](c4ccccc42)C3(F)F)CC1` (stereo partly specified), the Potency is 9.44 µM (active) in [1] and 11.9 µM (active) in [5]. The Potency entry in [10] and in assay [7] was “inactive” in each case.
Consider `Cc1cccc(Nc2ccccc2)c1`, for which the Potency result in assay [1], in [2], in [3], in assay [6] and in [4] was “inactive” each time.
Regarding `CCCCC(CC)COC(=O)COc1ccc(Cl)cc1Cl` (stereo unspecified), the Potency entry in assay [1], in assay [2], in assay [3], in assay [4] and in assay [5] was “inactive” in each case.
Consider `O=C(NCC1CN(c2ccc(N3CCOCC3=O)cc2)C(=O)O1)c1ccc(Cl)s1` (stereo unspecified), for which the Potency result in [1], in assay [10], in assay [3], in assay [4], in assay [9] and in assay [5] was “inactive” each time.
As to `CN(C)CCCN1c2ccccc2Sc2ccccc21`, the Potency entry in assay [10], in assay [2], in assay [3], in [6], in [7] and in assay [4] was “inactive” in each case.
On to `COc1cc(Cl)ccc1Oc1ccc(Cl)cc1Cl`, for which the Potency result in assay [1], in assay [2], in assay [3], in assay [6], in [4] and in [5] was “inactive” throughout. Moreover, the Potency in [7] is 29.8 µM (active).
For `Cc1cccc(C)c1OCC(=O)N[C@@H](Cc1ccccc1)[C@@H](O)C[C@H](Cc1ccccc1)NC(=O)[C@H](C(C)C)N1CCCNC1=O`, the Potency is 21.1 µM (active) in [1], 13.3 µM (active) in assay [3] and 33.5 µM (active) in [4]. For the same compound, the Potency result in assay [10] and in assay [5] was “inactive” in each case.
Regarding `Cc1ccccc1S(=O)(=O)O`, the Potency result in assay [1], in [10], in assay [3], in [4] and in assay [5] was “inactive” each time.
Turning to `O=P(O)(OCc1ccccc1)OCc1ccccc1`, the Potency entry in assay [1], in assay [10], in assay [3], in assay [4] and in assay [5] was “inactive” in each case.
Take `O=C1CCCCCCCCCCCC(=O)OCCO1`: the Potency entry in [10], in assay [2], in assay [3], in assay [6], in [7] and in assay [4] was “inactive” each time. For the same compound, the Potency entry in assay [8] is “inactive”.
`CCN(CC)CCOC(=O)C(Cc1cccc2ccccc12)CC1CCCO1` (stereo unspecified): the Potency result in assay [10], in assay [2], in [3], in [6], in assay [7] and in assay [4] was “inactive” in each case. For the same compound, the Potency entry in assay [5] was “inactive”.
For `Nc1ccc([N+](=O)[O-])c(C(F)(F)F)c1`, the Potency result in [10], in assay [2], in assay [3], in assay [6], in assay [7] and in assay [4] was “inactive” each time. In addition, the Potency entry in assay [9] and in assay [5] was “inactive” each time.
On to `Cc1ncc(CO)c(C=O)c1O`, for which the Potency entry in assay [10], in [2], in assay [3], in [6], in assay [7] and in [4] was “inactive” in each case. Further, the Potency result in assay [9] and in [5] was “inactive” throughout.
In the case of `CN1CCC(=C2c3ccccc3Sc3ccccc32)CC1`, the Potency entry in assay [10], in assay [2], in assay [3], in [6], in assay [7] and in assay [4] was “inactive” each time. The Potency result in assay [8] and in [9] was “inactive” each time.
